According to PubChem BioAssay (NCI):
Compounds without any hit were thinned out: in the full panel of roughly 79,000, 15% have a hit. Values without a mark were called inactive. The source made the active and inactive calls. Cut-off read from the data, not from the text of the source: active = growth inhibition above about 70%; inactive = the rest. Where a SMILES comes first, the peptide text is derived from it. [ ]: non-standard residue; d: D form. The star is where a group is joined. ξ: configuration not given here. X15 = COc1ccc(C(N*)c2ccc(OC)cc2)cc1; NMeF = CN[C@@H](Cc1ccccc1)C(=O)O; NMeD = CN[C@@H](CC(=O)O)C(=O)O; NMeV = CN[C@H](C(=O)O)C(C)C; ξNMeV = CNC(C(=O)O)C(C)C; Boc = CC(C)(C)OC(=O)*; ξNMeA = CNC(C)C(=O)O; ξV = CC(C)C(N)C(=O)O

Assay: NCI Yeast Anticancer Drug Screen. Data for the cln2 rad14 strain (AID 165);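 note: 0% = growth equal to vehicle treated cultures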
Conditions: S. cerevisiae cln2 rad14 strain, at 50.0 µM, hits give high values
Outline: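 Growth of compound-exposed yeast (cln2 rad14 genotype) measured and expressed as inhibition relative to vehicle.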
Molecule O=C(O)C1CCC1C(=O)O (stereo unspecified) has a growth inhibition of -23.9%. For COc1ccc(C(NC(=O)C[C@@H](C(=O)N(C)C(C)C(=O)O)N(C)C(=O)[C@@H]2CCCN2C(=O)[C@H](C(C)C)N(C)C(=O)C(C(C)C)N(C)C(=O)[C@H](Cc2ccccc2)N(C)C(=O)C(NC(=O)OC(C)(C)C)C(C)C)c2ccc(OC)cc2)cc1 (stereo partly specified) (Boc-[ξV][NMeF][ξNMeV][NMeV]P[NMeD](X15)[ξNMeA]-OH), the growth inhibition was -7.45%. CN1C(c2ccco2)NC(=O)C12CCN(Cc1ccccc1)CC2 (stereo unspecified) gave a growth inhibition of 10.2%. With Cc1ccc(S(=O)(=O)OCC2CC=CCC2COC(=O)c2ccc([N+](=O)[O-])cc2)cc1 (stereo unspecified) the growth inhibition was 15.1%. Work on Cc1cnc(Br)c(Br)c1 yielded a growth inhibition of 15.9%. For COC(=O)/C=C(/C=C1/C(C#N)=C(N)N(c2ccc(Cl)cc2)C1(C)/C(=C/C(=O)OC)C(=O)OC)C(=O)OC (stereo unspecified), the growth inhibition was 6.95%. CCOc1ccccc1/C=C1\NC(=O)NC1=O showed a growth inhibition of -14.9%. O=C1c2ccccc2C(=O)c2c(NCCNC(=O)C3CCCN3)ccc(NCCNC(=O)C3CCCN3)c21 (stereo unspecified) gave a growth inhibition of 3.4%. For COc1ccc([B-]23OCC[N+]2(CNC(=O)c2ccccc2O)CCO3)cc1 (stereo unspecified), the growth inhibition was 14.9%. Work on COCC(=O)C(C(C)=O)C(c1ccc2c(c1)OCO2)C(C(C)=O)C(=O)COC (stereo unspecified) yielded a growth inhibition of -39.5%. C=CCNC(=O)N(CCCCC(NC(C)=O)C(=O)NCc1ccccc1)Cc1ccccc1 (stereo unspecified) showed a growth inhibition of 11.5%. CC(C)c1ccccc1OC(=O)NC1CCCCC1 showed a growth inhibition of 0.15%. Work on Cc1ccc(NC(=S)N2CCCCC2C)cc1C (stereo unspecified) yielded a growth inhibition of 3.1%. CC1C2c3ccccc3C(c3ccccc32)C1CN1C(CCO)COC1c1ccccc1 (stereo unspecified) showed a growth inhibition of -1.75%. With CN1CCn2c(Br)ccc2C1=O the growth inhibition was 8.45%. In the case of CCC(C)(C)C1CCCCC1OC(C)=O (stereo unspecified), the growth inhibition is reported as 7.95%. Molecule O=C(/C=C\c1ccc(Cl)cc1)c1ccccc1 has a growth inhibition of -6.4%. In the case of O=C1C(Br)=C(Br)C(=O)C2=C1C1c3ccccc3C2c2ccccc21, the growth inhibition is reported as 97% (active). In the case of NC(N)=NS(=O)(=O)c1ccc(N)cc1, the growth inhibition is reported as 14.3%. CSC1(C)C(=O)Nc2ccc(C(F)(F)F)cc21 (stereo unspecified) gave a growth inhibition of 17.7%. In the case of O=C1OCC2Cc3ccccc3C(c3ccccc3)=C12 (stereo unspecified), the growth inhibition is reported as -31.5%.
